The results in this text go back to PubChem BioAssay (NCATS).

The nature of assay [1]: qHTS of pediatric cancer cell lines to identify multiple opportunities for drug repurposing: Primary screen for Saos-2 cells (AID 1347097). Note: nearly all actives have a fitted effect of over 40% in size. In outline:
(§1)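 Cells seeded at 500-1,000 cells/well in growth media, rested 5 hours at 37 degrees C, 5% CO2, then dosed; MIPE compounds at 11-point (from 0.78 nM) and NPC at 8-point (from 0.59 nM) final concentrations. Viability by CellTiter-Glo luminescence after 48 hours.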
For orientation: In qHTS, concentration-response curves come from the screen itself.

Assay [2] is described as follows: qHTS of pediatric cancer cell lines to identify multiple opportunities for drug repurposing: Primary screen for SK-N-SH cells (AID 1347098). Note: nearly all actives have a fitted effect of over 65% in size. In outline: (§2)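 Cells (500-1,000/well) rested 5 h, then received compounds for 48 h; metabolically active cells were measured by CellTiter-Glo luminescence. Final concentrations spanned up to 46 µM (MIPE, 11-point) or 0.59 nM-46 µM (NPC, 8-point) in primary screens, 11-point in follow-ups.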

Assay [3] is described as follows: qHTS of pediatric cancer cell lines to identify multiple opportunities for drug repurposing: Primary screen for NB1643 cells (AID 1347099). Note: nearly all actives have a fitted effect of over 50% in size. Summed up: as §1
Assay [4] in a line: qHTS of pediatric cancer cell lines to identify multiple opportunities for drug repurposing: Primary screen for LAN-5 cells (AID 1347100). Summed up:
(§3)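 Viability after 48 h compound treatment at 37C, 500-1,000 cells/well, read as ATP luminescence with CellTiter-Glo. Primary screens used 11-point (MIPE, 0.78 nM-46 µM) or 8-point (NPC, 0.59 nM-46 µM) final concentrations; follow-up screens used 11-point dilutions.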

Assay [5] is described as follows: qHTS of pediatric cancer cell lines to identify multiple opportunities for drug repurposing: Primary screen for BT-12 cells (AID 1347101). Note: nearly all actives have a fitted effect of over 25% in size. Summed up: as §2
Assay [6] is described as follows: qHTS of pediatric cancer cell lines to identify multiple opportunities for drug repurposing: Primary screen for Rh18 cells (AID 1347102). Note: nearly all actives have a fitted effect of over 65% in size. In outline:
as §3

Assay [7] can be described thus: qHTS of pediatric cancer cell lines to identify multiple opportunities for drug repurposing: Primary screen for OHS-50 cells (AID 1347103). Note: nearly all actives have a fitted effect of over 40% in size. In outline:
as §2

Assay [8] in a line: qHTS of pediatric cancer cell lines to identify multiple opportunities for drug repurposing: Primary screen for RD cells (AID 1347104). Note: nearly all actives have a fitted effect of over 55% in size. In outline:
as §1

Assay [9] is described as follows: qHTS of pediatric cancer cell lines to identify multiple opportunities for drug repurposing: Primary screen for MG 63 (6-TG R) cells (AID 1347105). Note: nearly all actives have a fitted effect of over 50% in size. Summed up: as §1
A short description of assay [10]: qHTS of pediatric cancer cell lines to identify multiple opportunities for drug repurposing: Primary screen for control Hh wild type fibroblast cells (AID 1347106). Note: nearly all actives have a fitted effect of over 55% in size. In outline: as §3
A short description of assay [11]: qHTS of pediatric cancer cell lines to identify multiple opportunities for drug repurposing: Primary screen for Rh41 cells (AID 1347108). Note: nearly all actives have a fitted effect of over 70% in size. Summed up:
as §1

The nature of assay [12]: qHTS of pediatric cancer cell lines to identify multiple opportunities for drug repurposing: Confirmatory screen for NB1643 cells (AID 1347109). Note: nearly all actives have a fitted effect of over 45% in size. In outline: as §3
Assay [13] is described as follows: qHTS of pediatric cancer cell lines to identify multiple opportunities for drug repurposing: Confirmatory screen for A673 cells (AID 1347110). Note: nearly all actives have a fitted effect of over 65% in size. Summed up: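 A673 cells seeded at 500-1,000 cells/well, rested 5 h, then dosed; primary MIPE 11-point (0.78 nM to 46 µM), NPC (0.59 nM to 46 µM); confirmatory 11-point. CellTiter-Glo luminescence after 48 h.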
The nature of assay [14]: qHTS of pediatric cancer cell lines to identify multiple opportunities for drug repurposing: Confirmatory screen for SK-N-MC cells (AID 1347111).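 Note: cells exposed to compound for 48 h before the readout; nearly all actives have a fitted effect of over 70% in size.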 Summed up:
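SK-N-MC cells at 500-1,000 cells/well in growth media were pre-incubated 5 h, then exposed to compounds at 11-point dilutions for 48 h at 37 degrees C, 5% CO2. Viability was read as CellTiter-Glo luminescence.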

Assay [15] is described as follows: qHTS of pediatric cancer cell lines to identify multiple opportunities for drug repurposing: Confirmatory screen for BT-12 cells (AID 1347112). Note: nearly all actives have a fitted effect of over 55% in size. In outline: as §3
Assay [16] is described as follows: qHTS of pediatric cancer cell lines to identify multiple opportunities for drug repurposing: Confirmatory screen for LAN-5 cells (AID 1347113). Note: nearly all actives have a fitted effect of over 65% in size. Summed up: as §3
A short description of assay [17]: qHTS of pediatric cancer cell lines to identify multiple opportunities for drug repurposing: Confirmatory screen for NB-EBc1 cells (AID 1347115). Note: nearly all actives have a fitted effect of over 45% in size. In outline:
as §3

The nature of assay [18]: qHTS of pediatric cancer cell lines to identify multiple opportunities for drug repurposing: Primary screen for Rh30 cells (AID 1347107). Note: nearly all actives have a fitted effect of over 75% in size. Summed up:
as §3

Assay [19] is described as follows: qHTS of pediatric cancer cell lines to identify multiple opportunities for drug repurposing: Confirmatory screen for DAOY cells (AID 1347114). Note: nearly all actives have a fitted effect of over 65% in size. In outline:
(§4)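 Viability measured as metabolically active cells via CellTiter-Glo luminescence following 48 hours of compound exposure, 11-point dilutions in confirmatory testing. 500-1,000 cells/well plated 5 hours before dosing; controls were DMSO and 2.3 µM bortezomib.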

The nature of assay [20]: qHTS of pediatric cancer cell lines to identify multiple opportunities for drug repurposing: Confirmatory screen for SJ-GBM2 cells (AID 1347116). Note: nearly all actives have a fitted effect of over 60% in size. In outline: as §4

Inconclusive results are not listed. Active and inactive are the calls of the source. Calls come from the whole dose curve; as a rule, active = well fitted curve in the direction sought with a large enough effect; inconclusive = small, poorly fitted or top-dose-only effect, or another doubt; inactive = no such curve, though single readings can be large; an effect the other way counts as inactive or inconclusive.
Potency is the fitted concentration of half-maximal effect.

Take `O=C(Nc1cc(C(F)(F)F)cc(C(F)(F)F)c1)c1cc(Cl)ccc1O`: the Potency in assay [1] was 2.64 µM (active); in [2], 2.41 µM (active); in assay [3], 0.372 µM (active); in assay [4], 0.332 µM (active); in assay [5], 1.72 µM (active); in assay [6], 4.18 µM (active). Further, the Potency in assay [7] was 0.432 µM (active); in assay [8] it was 0.662 µM (active); in [9], 0.743 µM (active); in assay [11] it was 2.35 µM (active); in [12], 1.65 µM (active); in [13] it was 3.29 µM (active). The Potency is 3.69 µM (active) in assay [14], 3.69 µM (active) in [15], 2.61 µM (active) in [16] and 2.93 µM (active) in assay [17]. Besides, in assay [10], the Potency entry was “inactive”.

Consider `COC(=O)[C@]12CCC(C)(C)C[C@@H]1[C@@H]1C(=O)C=C3[C@@]4(C)C=C(C#N)C(=O)C(C)(C)[C@@H]4CC[C@@]3(C)[C@]1(C)CC2`, for which the Potency in [1] was 0.743 µM (active); in assay [2], 1.92 µM (active); in assay [3], 0.662 µM (active); in assay [4] it was 0.833 µM (active); in assay [5], 0.968 µM (active); in [6], 0.935 µM (active). In addition, the Potency in assay [7] is 0.685 µM (active); in assay [8], 0.526 µM (active); in assay [9], 0.743 µM (active); in assay [10], 5.9 µM (active); in assay [18], 1.48 µM (active); in assay [11], 1.18 µM (active). Further, the Potency in assay [12] is 3.29 µM (active); in assay [14], 3.69 µM (active); in [15], 7.37 µM (active); in assay [16], 2.61 µM (active); in assay [19], 2.33 µM (active); in assay [17] it was 5.85 µM (active). Also, in [20], the Potency was 4.14 µM (active).

In the case of `C[C@@H](Oc1cc(-c2cnn(C3CCNCC3)c2)cnc1N)c1c(Cl)ccc(F)c1Cl`, the Potency in assay [1] is 9.35 µM (active); in [2], 19.2 µM (active); in [3] it was 3.72 µM (active); in [4], 1.05 µM (active); in assay [5] it was 24.3 µM (active); in assay [6] it was 16.6 µM (active). Besides, the Potency in [7] was 2.43 µM (active); in [8], 16.6 µM (active); in assay [9], 18.7 µM (active); in assay [18], 18.7 µM (active); in [11] it was 18.7 µM (active); in [12], 5.85 µM (active). Moreover, the Potency in assay [13] is 3.29 µM (active); in [14], 5.85 µM (active); in assay [16], 5.85 µM (active); in [17], 16.5 µM (active). For the same molecule, the Potency result in assay [10] is “inactive”.

Regarding `Nc1ccn([C@@H]2CS[C@H](CO)O2)c(=O)n1`, the Potency result in assay [1], in assay [2], in [3], in [4], in assay [5] and in [6] was “inactive” each time. The Potency result in assay [7], in assay [8], in assay [9], in [10], in [18] and in assay [11] was “inactive” throughout.

As for `CC1(C)OC2=C(C(=O)c3ccccc3C2=O)[C@H](NCc2ccccc2)[C@H]1O`, the Potency in [1] is 5.9 µM (active); in assay [2], 4.82 µM (active); in assay [3], 4.18 µM (active); in assay [4] it was 5.26 µM (active); in assay [5], 13.7 µM (active); in assay [6] it was 7.43 µM (active). Further, the Potency in assay [7] was 4.32 µM (active); in assay [8], 10.5 µM (active); in [9] it was 9.35 µM (active); in assay [10], 23.5 µM (active); in assay [18], 5.9 µM (active); in assay [11], 7.43 µM (active). In addition, the Potency is 7.37 µM (active) in [12]; 5.22 µM (active) in assay [14]; 20.8 µM (active) in assay [15]; 7.37 µM (active) in [16]; 8.27 µM (active) in assay [19]; 9.27 µM (active) in assay [17]. For the same molecule, the Potency in assay [20] was 7.37 µM (active).

`O=C(C=Cc1c(C(=O)O)[nH]c2cc(Cl)cc(Cl)c12)Nc1ccccc1`: the Potency result in [1], in assay [2], in [3], in assay [4], in assay [5] and in assay [6] was “inactive” throughout. Also, the Potency entry in assay [7], in assay [8], in assay [9], in assay [10], in assay [18] and in assay [11] was “inactive” throughout.

Consider `CCOc1ccccc1OCCNC(C)Cc1ccc(OC)c(S(N)(=O)=O)c1` (centres undefined), for which the Potency entry in assay [1], in [2], in assay [3], in [4], in assay [5] and in [6] was “inactive” throughout. Besides, the Potency result in [7], in assay [8], in assay [9], in assay [10], in [18] and in assay [11] was “inactive” throughout.

As for `Cc1ccc(-c2ncn(-c3ccc(Nc4nccc(-c5cccc(N6CCOCC6)c5)n4)cc3)n2)cn1`, the Potency in assay [1] is 0.0935 µM (active); in [2] it was 0.383 µM (active); in [3] it was 0.0526 µM (active); in [4], 0.0662 µM (active); in assay [5], 0.122 µM (active); in assay [6], 0.0526 µM (active). For the same molecule, the Potency was 0.217 µM (active) in assay [7]; 0.105 µM (active) in assay [8]; 0.0935 µM (active) in [9]; 0.166 µM (active) in assay [10]; 0.132 µM (active) in assay [11]; 0.107 µM (active) in assay [12]. In addition, the Potency in [13] is 0.17 µM (active); in assay [14] it was 0.12 µM (active); in assay [15] it was 0.214 µM (active); in [16], 0.0955 µM (active); in [19], 0.24 µM (active); in assay [20], 0.24 µM (active).

For the molecule `Clc1cccc(-c2nnnn2Cc2cccnc2)c1Cl`, the Potency entry in assay [1], in assay [2], in assay [3], in assay [4], in [5] and in [6] was “inactive” each time. The Potency result in assay [7], in assay [8], in assay [9], in [10], in assay [18] and in assay [11] was “inactive” each time.

In the case of `O=C(CCCCCCC(=O)Nc1ccc([C@H]2O[C@@H](CSc3nc(-c4ccccc4)c(-c4ccccc4)o3)C[C@@H](c3ccc(CO)cc3)O2)cc1)NO`, the Potency entry in assay [1] was “inactive”. Besides, the Potency is 27.1 µM (active) in assay [2]; 7.43 µM (active) in assay [3]; 8.33 µM (active) in assay [4]; 21.7 µM (active) in assay [5]; 10.5 µM (active) in assay [6]; 15.3 µM (active) in assay [7]. The Potency in assay [8] is 16.6 µM (active); in assay [9] it was 14.8 µM (active); in assay [18] it was 14.8 µM (active); in assay [11], 9.35 µM (active).
